According to PubChem BioAssay (NCATS):
Records with an inconclusive call do not appear. The source made the active and inactive calls. Unless noted, calls come from the whole dose curve; as a rule, active = well fitted inhibition curve with a large enough effect; inconclusive = small, poorly fitted or top-dose-only effect; inactive = flat fitted curve, though single readings scatter.

Assays:
[1] = qHTS drug screen for cell cycle checkpoint inhibitors in PARPi-resistant BRCA-mutant ovarian cancer cell lines. (AID 1963452; calls by dose curve); details: PEO1/OlaR viability, CellTiter-Glo luminescence, 96 h; for Z-AUC: stronger effect = lower value
Procedure, shortened: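 PEO1, PEO4 and PEO1/OlaR ovarian cancer cells, 600 per well, exposed 96 h at 37C to a dilution series. Viability read by CellTiter-Glo luminescence, normalized to DMSO and empty wells; activity summarized as Z-AUC.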

[2] = qHTS profiling for inhibitors of Plasmodium falciparum proliferation (AID 504749); note: nearly all actives have a fitted effect of over 60% in size;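 for activity, negative = inhibition: 0% = DMSO vehicle and full inhibition = artemisinin control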; details: P. falciparum in erythrocytes, SYBR Green DNA, 72 h
Procedure, shortened: (§1)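 Each compound contacts P. falciparum-infected red blood cells for 72 h at 37 C; lysis buffer (Tris, EDTA, saponin, Triton X, SYBR Green I) is added and fluorescence measured next morning; values normalized to controls.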

3D7 = assay: as above; details: P. falciparum in erythrocytes, SYBR Green DNA, 72 h; series mostly up to 28.7 µM
Procedure, shortened: as §1

7G8 = assay: as above; details: P. falciparum in erythrocytes, SYBR Green DNA, 72 h; series mostly up to 28.7 µM
Procedure, shortened: as §1

AA1029 = assay: as above; details: P. falciparum in erythrocytes, SYBR Green DNA, 72 h; series mostly up to 28.7 µM
Procedure, shortened: as §1

AS120 = assay: as above; details: P. falciparum in erythrocytes, SYBR Green DNA, 72 h; series mostly up to 28.7 µM
Procedure, shortened: as §1

ATS189 = assay: as above; details: P. falciparum in erythrocytes, SYBR Green DNA, 72 h; series mostly up to 28.7 µM
Procedure, shortened: as §1

ATS95 = assay: as above; details: P. falciparum in erythrocytes, SYBR Green DNA, 72 h; series mostly up to 28.7 µM
Procedure, shortened: as §1

[3] = measured here: PEO1 parental Z-AUC
[4] = at 28.7 µM (top of the series), parasite line A
[5] = at 28.7 µM (top of the series), parasite line B
Potency is the fitted concentration of half-maximal effect.

CC(=O)c1cnc2ccc(-c3cc(Cl)c(O)c(Cl)c3)nc2c1NC1CCC(CN(C)C)CC1 (stereo not given)
-1.7: Z-AUC [1, 3]
active: Potency [1] 252 nM
-1.3: Z-AUC ([1]; measured here: PEO4 Z-AUC)

Cc1nn(C)c2c1C(c1ccc(C(F)(F)F)cc1)C(C#N)=C(N)O2 (stereo not given)
1.31: Z-AUC [1, 3]
1.26: Z-AUC ([1]; measured here: PEO4 Z-AUC)
inactive: Z-AUC [1] 0.183

COc1cc2c(Nc3ccc(Cl)c(Cl)c3F)ncnc2cc1OCC1C[C@@H]2CN(C)C[C@@H]2C1 (stereo not given in full)
inactive: Z-AUC [1] -0.294
-0.529: Z-AUC [1, 3]
-0.609: Z-AUC ([1]; measured here: PEO4 Z-AUC)

Clc1cc(Cl)c(OCC#CI)cc1Cl
active: Potency ([2]; parasite line A) 11200 nM | Potency ([2]; parasite line B) 11200 nM | Potency (3D7) 11200 nM | Potency (7G8) 11200 nM | Potency (AA1029) 12600 nM

O=C(O)c1ccc(CCCc2ccc(OCCc3ccc(F)cc3)cc2)o1
0.926: Z-AUC ([1]; measured here: PEO4 Z-AUC)
0.863: Z-AUC [1, 3]
inactive: Z-AUC [1] 0.294

CC(C)C(=O)OCC(=O)[C@@]12O[C@H](C3CCCCC3)O[C@@H]1C[C@H]1[C@@H]3CCC4=CC(=O)C=C[C@]4(C)[C@H]3[C@@H](O)C[C@@]12C
0.238: Z-AUC [1, 3]
-0.69: Z-AUC ([1]; measured here: PEO4 Z-AUC)
inactive: Z-AUC [1] -0.223

Cc1cccc(-c2[nH]c(CNc3ccccc3F)nc2-c2ccc3ncnn3c2)n1
inactive: Z-AUC [1] -0.298
-0.0692: Z-AUC ([1]; measured here: PEO4 Z-AUC)
0.223: Z-AUC [1, 3]

NC(=O)c1ncn(C2OC(CO)C(O)C2O)n1 (stereo not given)
active: Potency (7G8) 7940 nM
inactive: activity, negative = inhibition [2, 4] -11.3% | activity, negative = inhibition [2, 5] -20.5% | Potency (3D7) | Potency (AA1029) | Potency (AS120) | Potency (ATS189) | Potency (ATS95)

Nc1ncnc2c1ncn2[C@@H]1O[C@H](COP(=O)(O)OP(=O)(O)OP(=O)(O)O)[C@@H](O)[C@H]1O
inactive: activity, negative = inhibition [2, 4] 19.4% | activity, negative = inhibition [2, 5] 9.47% | Potency (3D7) | Potency (7G8) | Potency (AA1029) | Potency (AS120) | Potency (ATS189) | Potency (ATS95)

O=C(O)c1cc(O)c2c(c1)[O][Bi][O]2
inactive: activity, negative = inhibition [2, 4] -9.75% | activity, negative = inhibition [2, 5] 14.4% | Potency (3D7) | Potency (7G8) | Potency (AA1029) | Potency (AS120) | Potency (ATS189) | Potency (ATS95)

O=C(NCC(=O)N1CC[C@H](NC2CCC(O)(c3ccc(-c4ncccn4)cn3)CC2)C1)c1cccc(C(F)(F)F)c1 (stereo not given in full)
-0.816: Z-AUC ([1]; measured here: PEO4 Z-AUC)
inactive: Z-AUC [1] -0.56
-0.577: Z-AUC [1, 3]

Cc1c(-c2ccnn2C)cc(C(=O)NCc2ccc(S(C)(=O)=O)cn2)c(=O)n1-c1cccc(C(F)(F)F)c1
-0.353: Z-AUC [1, 3]
inactive: Z-AUC [1] -0.519
-0.364: Z-AUC ([1]; measured here: PEO4 Z-AUC)

Cc1ccc(C(=O)Nc2ccc(Oc3cc4cnn(C)c4cc3-c3cn[nH]c3)c(F)c2)c(=O)n1-c1ccc(F)cc1
-0.211: Z-AUC ([1]; measured here: PEO4 Z-AUC)
0.144: Z-AUC [1, 3]
inactive: Z-AUC [1] -0.0237

O=C(COc1ccc(Cl)cc1)OCCNC12CC3CC(CC(C3)C1)C2
inactive: activity, negative = inhibition [2, 4] 9.51% | activity, negative = inhibition [2, 5] 10.7% | Potency (3D7) | Potency (7G8) | Potency (AA1029) | Potency (AS120) | Potency (ATS189) | Potency (ATS95)

CCCCCC(CC)COC(=O)CC(C(=O)OCC(CC)CCCC)S(=O)(=O)O (stereo not given)
inactive: activity, negative = inhibition [2, 4] 7.28% | activity, negative = inhibition [2, 5] 3.54% | Potency (3D7) | Potency (7G8) | Potency (AA1029) | Potency (AS120) | Potency (ATS189) | Potency (ATS95)

CC1(C)S[C@@H]2[C@H](NC(=O)[C@@H](NC(=O)N3CCNC3=O)c3ccccc3)C(=O)N2[C@H]1C(=O)O
inactive: activity, negative = inhibition ([2]; at 12.8 µM (top of the series), parasite line A) 9.18% | activity, negative = inhibition ([2]; at 12.8 µM (top of the series), parasite line B) -0.988% | Potency (3D7) | Potency (7G8) | Potency (AA1029) | Potency (AS120) | Potency (ATS189) | Potency (ATS95)

C[C@@H]1CCC2[C@@H](C)[C@@H](O)O[C@@H]3O[C@@]4(C)CC[C@@H]1[C@@]23OO4 (stereo not given in full)
active: Potency ([2]; parasite line A) 1.4 nM | Potency ([2]; parasite line B) 1.8 nM | Potency (3D7) 3.5 nM | Potency (7G8) 0.8 nM | Potency (AA1029) 2.2 nM | Potency (AS120) 1.6 nM | Potency (ATS189) 2.2 nM | Potency (ATS95) 2.2 nM

COC(C(=O)C(O)C(C)O)C1Cc2cc3cc(OC4CC(OC5CC(O)C(O)C(C)O5)C(O)C(C)O4)c(C)c(O)c3c(O)c2C(=O)C1OC1CC(OC2CC(OC3CC(C)(O)C(O)C(C)O3)C(O)C(C)O2)C(O)C(C)O1 (stereo not given)
active: Potency ([2]; parasite line A) 158 nM | Potency ([2]; parasite line B) 224 nM | Potency (3D7) 282 nM | Potency (7G8) 70.8 nM | Potency (AA1029) 141 nM | Potency (AS120) 112 nM | Potency (ATS189) 282 nM | Potency (ATS95) 178 nM

Cc1ccccc1OCC(O)CNCCOc1ccc(C(N)=O)cc1 (stereo not given)
inactive: activity, negative = inhibition [2, 4] 11.2% | activity, negative = inhibition [2, 5] 8.46% | Potency (3D7) | Potency (7G8) | Potency (AA1029) | Potency (AS120) | Potency (ATS189) | Potency (ATS95)

O=C1C(=O)c2ncccc2-c2cccnc21
active: Potency ([2]; parasite line A) 891 nM | Potency ([2]; parasite line B) 1120 nM | Potency (3D7) 891 nM | Potency (7G8) 1000 nM | Potency (AA1029) 1000 nM | Potency (AS120) 708 nM | Potency (ATS189) 1410 nM | Potency (ATS95) 1000 nM

CCC(=O)NCCC1CCc2ccc3c(c21)CCO3 (stereo not given)
inactive: activity, negative = inhibition [2, 4] 6.95% | activity, negative = inhibition [2, 5] 0.538% | Potency (3D7) | Potency (7G8) | Potency (AA1029) | Potency (AS120) | Potency (ATS189) | Potency (ATS95)
